# IDH1 R132H inh – blocks human mutant IDH1 R132H enzyme; Potency, µM (titrated, usually from 76.6 µM), most hits filed as inhibitors; 390,000 tested, 0.093% active; AID 602179; O75874; IDH1-R132H enzyme, NADPH consumption, diaphorase/resazurin fluorescence; note: nearly all actives have a fitted effect of over 65% in size
# Target sequence (O75874 whole entry R132H, stated change not applied): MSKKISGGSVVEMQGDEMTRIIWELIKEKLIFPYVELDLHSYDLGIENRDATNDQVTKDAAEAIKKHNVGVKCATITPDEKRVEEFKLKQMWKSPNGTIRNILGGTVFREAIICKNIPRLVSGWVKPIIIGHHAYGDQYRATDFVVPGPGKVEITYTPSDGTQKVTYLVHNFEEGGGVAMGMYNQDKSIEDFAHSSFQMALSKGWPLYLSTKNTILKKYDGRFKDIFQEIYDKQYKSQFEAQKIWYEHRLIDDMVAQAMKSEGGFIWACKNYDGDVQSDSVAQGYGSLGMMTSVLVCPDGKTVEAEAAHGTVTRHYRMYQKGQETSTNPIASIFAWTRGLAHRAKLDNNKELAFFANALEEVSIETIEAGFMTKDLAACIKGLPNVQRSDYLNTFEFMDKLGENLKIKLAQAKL
#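 IDH1-R132H (0.5 ug/mL) preincubated 30 min with compound, then NADPH (0.016 mM) and alpha-KG (2 mM) added; 80 min at RT, pH 7.5. Remaining NADPH coupled via diaphorase/resazurin to fluorescence (540/590 nm); concentration-response curves normalized to no-enzyme control.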
# PKM2 act – PKM2 (human) enzyme activation | P14618 | purified PKM2, Kinase-Glo ATP luminescence, activation; response scale: 0% is enzyme alone, no compound | Potency, µM (doses to about 57.5 µM), usual class: activators | 260,000 tested, 0.34% active | AID 1631; note: nearly all actives have a fitted effect of over 55% in size
#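 hPK-M2, >95% pure; 0.1 mM ADP / 0.5 mM PEP final; imidazole pH7.2 buffer w/ 7 mM MgCl2, 50 mM KCl; 1 h RT; Kinase-Glo lum. Intermediate enzyme activity for dual inhibitor/activator qHTS.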
# TrxR1 inh – blocks rat thioredoxin reductase 1; O89049; recombinant rTrxR1, NADPH fluorescence consumption, selenite substrate; Potency, µM (highest dose often 114 µM), actives largely listed as inhibitors; 390,000 tested, 1% active; AID 588453; note: nearly all actives have a fitted effect of over 65% in size
#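 Rat TrxR1 (90 nM in the dispensed reagent) was pre-reduced with 400 uM NADPH for 5 min at room temperature, then incubated with compound for 15 min. After 400 uM selenite was added, NADPH fluorescence (Ex 340/Em 450 nm) was followed for 8 min.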
# Anesthetic bind – candidate novel general anesthetic via apoferritin binding; 350,000 tested, 0.074% active; P02791; apoferritin/1-aminoanthracene competitive binding, fluorescence; Potency, µM (doses to about 77.5 µM), most hits filed as inhibitors; note: nearly all actives have a fitted effect of over 20% in size
# Target sequence (P02791 2-175 limits assumed): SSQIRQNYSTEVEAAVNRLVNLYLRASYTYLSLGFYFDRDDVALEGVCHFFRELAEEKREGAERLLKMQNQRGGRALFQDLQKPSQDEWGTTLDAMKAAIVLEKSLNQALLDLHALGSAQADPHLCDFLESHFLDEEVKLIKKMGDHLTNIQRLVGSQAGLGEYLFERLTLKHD
#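 In PBS, apoferritin at 10 uM is loaded with 1-AMA from a 50% saturated solution. After 10 min of compound exposure at ambient temperature, reduced 535 nm fluorescence indicates probe displacement.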
# TrxR1 substrate – rat thioredoxin reductase 1 substrate activity; purified TrxR1 substrate turnover, NADPH consumption readout; AID 588456; Potency, µM (titrated, usually from 114 µM); 390,000 tested, 0.01% active; O89049; note: nearly all actives have a fitted effect of over 50% in size
#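 Rat TrxR1, dispensed at 90 nM, was prereduced with 400 uM NADPH (final) for 5 min at ~22 deg C, then incubated with compound 15 min before 400 uM selenite. A first-read NADPH fluorescence drop versus no-compound background flagged substrates.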
# GALK inh – galactokinase (human) inhibition. Purified GALK, Kinase-Glo residual ATP luminescence. Potency, µM (titrated, usually from 57.5 µM), most hits filed as inhibitors. 270,000 tested, 0.007% active. AID 1868
#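 ATP-depletion format; final 35 uM ATP, 100 uM D-galactose, 5 nM enzyme; pH 8.0 HEPES/Mg2+ buffer; 60 min RT; luminescence read 10 min after detection reagent.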
# Numbers stand for hits; n = inactive; u = inconclusive; x = no result given; [ ] = another dose, or the depositor's remark. In the library only some 1.3% were active in any assay of this set; here they are far more common. Calls come from the whole dose curve; as a rule, active = well fitted curve in the direction sought with a large enough effect; inconclusive = small, poorly fitted or top-dose-only effect, or another doubt; inactive = no such curve, though single readings can be large; an effect the other way counts as inactive or inconclusive.
SMILES,IDH1 R132H inh,PKM2 act,TrxR1 inh,Anesthetic bind,TrxR1 substrate,GALK inh
O=C1ON=C(c2ccc(Cl)cc2)/C1=C/c1ccc(O)cc1,n,u,3.16µM,u,n,n
CCc1cccc(-n2nnc(-c3nsc(NC(=O)c4cccc(OC)c4)n3)c2C)c1,n,x,n,u,n,x
CC(=O)Nc1sc(N/N=C/c2ccc(N(C)C)cc2)nc1-c1ccc(C)cc1,n,n,n,n,n,n
CC1CCCN(S(=O)(=O)c2ccc(NC(=O)c3cccc(-n4cnnn4)c3)cc2)C1 (configuration not stated),n,n,n,14µM,n,n
CC(=O)n1cc(N(C(=O)CCl)c2ccc([N+](=O)[O-])cc2)c2ccccc21,n,n,1.1µM,n,n,n
COc1ccc(S(=O)(=O)N2CCc3ccccc32)cc1C(=O)OCc1c(C)noc1C,n,11µM,n,n,n,n
CC1=NOC(=O)/C1=C\c1ccc(-c2cccc(Cl)c2)o1,36.9µM,n,u,u,n,x
Cc1ccc(NC(=O)CSc2ncn(-c3ccccc3)n2)cc1C,n,n,n,n,n,n
COc1ccc(-c2nc3c(C#N)c[nH]n3c2NC2CCCC2)cc1,n,x,n,n,n,x
COc1cc(NCCC(=O)c2cccs2)c(OC)cc1Cl,n,n,18µM,n,n,n
Cc1cccc(-c2nc(CS(=O)CC(=O)N3CCc4ccccc4C3)c(C)o2)c1 (configuration not stated),n,n,13µM,n,n,n
Cc1ccc(/C=C/C(=O)OCC(=O)NCCc2ccc(S(N)(=O)=O)cc2)o1,n,x,n[2.29 µM],x,n[2.29 µM],x
CN1/C(=C/C(=O)c2nc(S(C)(=O)=O)ncc2Cl)C(C)(C)c2ccccc21,n,n,50µM,u,n,n
Nc1cc(N)c(OCC(F)(F)F)cc1OCC(F)(F)F,n,n,0.32µM,u,n,n
CCNc1ccc(/C=C2\C=Cc3ccccc32)cc1,x,x,u,x,n[0.0914 µM],x
O=C(O)/C=C/C(=O)N1N=C(c2ccco2)CC1c1ccco1 (configuration not stated),n,x,n,n,n,n
CC(C)CC(=O)Nc1ccc2nc(SCC(=O)N3CCc4ccccc43)sc2c1,n,x,n,n,n,x
COc1ccccc1/C=C/C=C1\Oc2c(ccc(O)c2CN2CCN(CCO)CC2)C1=O,n,n,25µM,n,n,n
O=C1CC(N2CCC(c3nc4ccccc4o3)CC2)C(=O)N1c1ccc(F)cc1 (configuration not stated),n,n,n,n,n,n
O=C(Nc1ccccc1F)c1nc(S(=O)(=O)Cc2ccccc2F)ncc1Cl,n,x,1.6µM,n,n,x
CC(C)C[C@H](NC(=O)[C@H](Cc1c[nH]c2ccccc12)NC(=O)[C@H](CCCCN)NC(=O)CNC(=O)[C@H](CC(C)C)NC(=O)[C@H](CO)NC(=O)[C@@H](N)Cc1cnc[nH]1)C(=O)NCC(=O)N[C@@H](Cc1cnc[nH]1)C(=O)N1CCC[C@H]1C(=O)N[C@@H](CC(=O)O)C(=O)N[C@@H](CCCCN)C(=O)N[C@@H](Cc1ccccc1)C(=O)O,x,x,x,n,x,x
CC(=O)N1CCN(C(=O)CC2OC(=O)c3ccccc32)CC1 (configuration not stated),n,n,2.51µM,n,n,n
CC1CCCCN1S(=O)(=O)c1ccc(NC(=O)c2cccc(-n3cnnn3)c2)cc1 (configuration not stated),n,n,n,u,n,n
CCN1CCOC(=O)C1CC(=O)Nc1ccccc1C(F)(F)F (configuration not stated),n,x,u,n,n,x
CC(C)c1nc2sc3c(SCC(=O)NCc4ccco4)ncnc3c2c2c1CCC2,n,35µM,u,u,u,n
SMILES,IDH1 R132H inh,PKM2 act,TrxR1 inh,Anesthetic bind,TrxR1 substrate,GALK inh
COc1ccc(OC)c(NC(=O)c2nc(S(=O)(=O)Cc3ccccc3)ncc2Cl)c1,n,x,3.5µM,n,n,n
Cc1ccc(CNC(=O)c2coc(=O)c3ccccc23)o1,n,13µM,u,n,n,n
O=C(CCC1N=C2c3ccccc3N=C(SCC(=O)Nc3ccc(F)cc3)N2C1=O)NCc1cccs1 (configuration not stated),u,x,n,n,n,x
CC(=O)Nc1ccc(/C=C/c2ccncc2)cc1,x,x,n,x,n,x
O/N=C(/C[n+]1ccsc1)c1ccc(I)cc1,x,x,n,x,n,x
Cc1scc(C(=O)NCc2ccco2)c1-c1ccccc1,n,u,14.1µM,u,n,n
Cc1cccc(NC(=O)C(=O)NCC(c2ccc3c(c2)OCO3)N2CCOCC2)c1C (configuration not stated),n,x,n,n,n,x
COc1cc(OC)c(OC)cc1/C=c1\[nH]c(=O)/c(=C/c2cc(OC)c(OC)cc2OC)[nH]c1=O,x,x,n,x,n,x
Cc1ccc2c(=O)cc(C(=O)N(Cc3ccc(C(C)(C)C)cc3)C3CCS(=O)(=O)C3)oc2c1 (configuration not stated),n,x,n,u,n,x
Cc1nc2n(c(=O)c1CCN1CCC(c3noc4cc(F)ccc34)CC1)CCC[C@@H]2O,x,x,n,x,n,x
COc1ccc(OCc2ccc(-c3nc(C#N)c(N4CCN(C)CC4)o3)o2)cc1,n,x,n,n,n,x
c1ccc(-c2ccc(-c3csnn3)cc2)cc1,n,n,n,n,n,n
CCN(CC)/[N+]([O-])=N/OCOC(=O)C(C)c1ccc2cc(OC(C)=O)ccc2c1 (configuration not stated),x,x,n,x,n[0.457 µM],x
COc1ccc(C(=O)NCCn2cc(SCc3cc(C)ccc3C)c3ccccc32)cc1,n,x,n,n,n,x
Cc1ccc2onc(CNC(=O)Nc3cc(F)ccc3F)c2c1,n,x,n,u,n,x
CC(C)(C)c1ccc(C(=O)COC(=O)CN2C(=O)NC3(CCCC3)C2=O)cc1,n,n,n,25.1µM,n,n
O=C(NCc1ccccc1)C1(CC2CC(c3ccccc3)=NO2)CCNCC1 (configuration not stated),n,x,22µM,x,n,x
CC(=O)N1CCN(S(=O)(=O)c2ccc3c(c2)OCCO3)CC1,n,x,n,x,n,x
CCc1cccc(NS(=O)(=O)c2ccc3c(c2)n(C)c(=O)c(=O)n3C)c1,n,x,n,n,n,x
NC1(C(=O)O)CCCCC1,x,x,n,x,n,x
O=C1C=CC(=Nc2ccc(F)cc2)O1,n,x,7.1µM,x,n,x
CCOC(=O)c1cc(-c2ccccc2)n(CC(=O)Nc2ccc(OC)cc2OC)c1C,n,x,n,n,n,x
O=C1ON=C(c2ccccc2)/C1=C\c1ccco1,n,n,n,n,n,n
CC1(C)CC(=O)C(C(C2=C(O)CC(C)(C)CC2=O)c2ccc(Br)s2)C(=O)C1 (configuration not stated),n,u,3.98µM,u,n,n
O=C(COc1ccc(F)cc1)c1c(O)cc(O)cc1O,n,n,7.1µM,n,n,n

# Compound activity from PubChem BioAssay.
